The source of these data is PubChem BioAssay (NCATS).

Experiment [1] in a line: qHTS assay for small molecule agonists of retinoid X receptor alpha signaling (AID 588544; calls by dose curve;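 for activation: 0% = DMSO basal wells and 100% = reference agonist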). The conditions noted are these: HEK293T RXRa-UAS-bla, beta-lactamase reporter, 18 h; 530 nm emission.
Experiment [2] concerns the target Retinoic acid receptor RXR-alpha (Homo sapiens) (UniProt P19793). The experiment is described as above. The following applies: HEK293T RXRa-UAS-bla, beta-lactamase reporter, 18 h; series mostly up to 76.7 µM.
Experiment [3] deals with Thyroid hormone receptor beta (Homo sapiens) (UniProt P10828). The experiment in a line: qHTS assay for small molecule agonists of thyroid hormone receptor beta signaling (AID 588545; calls by dose curve;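 note: 0% = DMSO only and 100% = 10 nM T3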). The conditions noted are these: TR-UAS-bla GripTite HEK 293, beta-lactamase ratio, agonist mode, 18 h, percent of T3 response, DMSO as zero; series mostly up to 76.7 µM. The procedure, abridged:
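Efficacy and EC50 values derive from Hill fits of qHTS titration data, normalized to 10 nM T3 and DMSO-only wells. HEK 293 reporter cells were stimulated for 18 hrs at 37 C, with beta-lactamase activity measured by CCF4 fluorescence.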

Experiment [4] can be described thus: qHTS assay for small molecule antagonists of retinoid X receptor alpha signaling (AID 588546; active = well fitted inhibition curve with a large enough effect in the signal ratio, with a control signal flat, not every such curve was filed as active; the % refers to the signal ratio;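 note: cells stimulated with 9-cis-retinoic acid as agonist; % is set by controls: 0 for no effect and ±100 for the full control effect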). The following applies: HEK293T RXRa-UAS-bla, beta-lactamase ratio, antagonist mode; measured here: W530 green channel, cytotoxicity proxy. The procedure, abridged: (§1)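 Beta-lactamase reporter inhibition, read as CCF4 fluorescence ratio (ex 405, em 460/530 nm) after 2 h at RT. HEK293T UAS-bla cells, 2500/well, were stimulated with 9-cis-RA at 500 or 100 nM final alongside test compound for 18 h at 37 C.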

Experiment [5] concerns the target Retinoic acid receptor RXR-alpha (Homo sapiens) (UniProt P19793). The description is as above. The following applies: HEK293T RXRa-UAS-bla, beta-lactamase ratio, antagonist mode. Summed up:
as §1

Experiment [6] has as its target Thyroid hormone receptor beta (Homo sapiens) (UniProt P10828). Put plainly: qHTS assay for small molecule antagonists of thyroid hormone receptor beta signaling (AID 588547; active = well fitted inhibition curve with a large enough effect in the signal ratio, with a control signal flat, not every such curve was filed as active; the % refers to the signal ratio;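 note: cells stimulated with 0.4 nM T3 agonist during compound exposure; % is set by controls: 0 for no effect and ±100 for the full control effect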). The following applies: TR-UAS-bla HEK293, beta-lactamase ratio, antagonist mode, 18 h. The procedure, abridged:
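TR-UAS-bla GripTite HEK293 cells in 2% charcoal/dextran FBS medium; compounds 0.59 nM to 92 uM with T3 at 0.4nM final, 18 h at 37 C. Beta-lactamase read by CCF4 fluorescence (460/530 nm); Hill fits gave IC50 and efficacy.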

In experiment [7] the target is Voltage-gated inwardly rectifying potassium channel KCNH2 (Homo sapiens) (UniProt Q12809). The experiment in a line: qHTS Assay for Small Molecule Inhibitors of the Human hERG Channel Activity (AID 588834).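 Note: top concentration of the series differs between compounds; % is set by controls: 0 for no effect and ±100 for the full control effect; lower thallium flux fluorescence means stronger hERG block; nearly all actives have a fitted effect of over 50% in size.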 The following applies: U2OS BacMam hERG, FluxOR thallium flux fluorescence; series mostly up to 46.1 µM. The procedure, abridged:
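Blockade is seen as reduced FluxOR thallium-flux fluorescence in U2OS cells expressing hERG from a BacMam construct, in Opti-MEM with 2% FCS. Concentration-response data fitted to the Hill equation for AC50.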

The target of experiment [8] is Luciferin 4-monooxygenase (Photinus pyralis) (UniProt P08659). Put plainly: Biochemical firefly luciferase enzyme assay for NPC (AID 624030).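 Note: purified P. pyralis luciferase at 10 nM with luciferin and ATP substrate; 0% = DMSO and -100% = full luciferase inhibition by PTC124 control; nearly all actives have a fitted effect of over 70% in size.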 The following applies: purified P. pyralis luciferase, luminescence, 5 min; series mostly up to 58.6 µM. The procedure, abridged: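 Purified P. pyralis luciferase at 10 nM in 50 mM Tris Acetate (final), luminescence read within 5 minutes of enzyme addition to compounds. Activity normalised to PTC124 versus DMSO; concentration-response curves classed by r2, magnitude and activity.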

A short description of experiment [9]: S16 Schwann cell viability assay (CellTiter-Glo assay) (AID 624031). Note: nearly all actives have a fitted effect of over 70% in size. Note: potency is the fitted concentration of half-maximal effect. The following applies: S16 rat Schwann cells viability, 24 h; series mostly up to 57.5 µM. The procedure, abridged:
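This viability control uses native rat S16 Schwann cells grown in DMEM plus 10% FBS. After a 24 h compound treatment at 37 °C, CellTiter-Glo luminescence reports ATP content, scaled against DMSO-treated and cell-free wells.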

Experiment [10] in a line: S16 Schwann cell PMP22 intronic element firefly luciferase assay (AID 624032).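 Note: plate controls were DMSO for no effect and PTC124 positive control mean for full effect; nearly all actives have a fitted effect of over 30% in size.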 The following applies: S16 rat Schwann cells, PMP22 element FLuc, 24 h; series mostly up to 57.5 µM. Summed up: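 Rat S16 Schwann cells stably carrying firefly luciferase driven by a PMP22 intronic element, in 10% FBS, treated 24 h at 37 C. ONE-Glo luminescence normalized to PTC124 control and DMSO (0%); curves classed by r2, magnitude and activity.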

A short description of experiment [11]: S16 Schwann cell PMP22 intronic element beta-lactamase assay (AID 624044; calls by dose curve;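 note: 0% = DMSO and -100% = potassium clavulanate positive control; nearly all actives have a fitted effect of over 15% in size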). The following applies: S16 rat Schwann cells, PMP22 element beta-lactamase FRET, 24 h; series mostly up to 38.3 µM. Summed up:
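Rat S16 Schwann cells with beta-Lac driven by a PMP22 intronic element, compound-treated 24 h at 37 °C. LiveBLAzer FRET B/G read: 460 nm normalized to potassium clavulanate vs DMSO; 535 nm FRET as viability; concentration-effect curves classified.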

Experiment [12] can be described thus: qHTS assay for small molecule agonists of the antioxidant response element (ARE) signaling pathway (AID 651741; active = well fitted activation curve with a large enough effect in the signal ratio; the % refers to the signal ratio; note: potency is the fitted concentration of half-maximal effect; for activation: % of control where 0% means no effect). The following applies: HepG2 ARE-bla reporter, beta-lactamase FRET ratio, 16 h; series mostly up to 96 µM. Summed up: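 CellSensor ARE-bla HepG2 cells (2,000/well) carrying ARE-driven beta-lactamase, exposed 16 h at 37 C. LiveBLAzer B/G FRET substrate added for 2 h at room temperature; fluorescence intensity read.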

Experiment [13] in a line: qHTS assay for small molecule activators of the p53 signaling pathway (AID 651743; active = well fitted activation curve with a large enough effect in the signal ratio, not every such curve was filed as active; the % refers to the signal ratio; note: potency is the fitted concentration of half-maximal effect; for activation: % of control where 0% means no effect). The conditions noted are these: HCT-116 p53RE-bla, beta-lactamase FRET ratio, 16 h; activation: stronger effect = higher value. Summed up: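 p53RE-bla HCT-116 cells carrying a beta-lactamase reporter under p53 response elements were exposed to compounds for 16 hours at 37 C. Reporter activity read as fluorescence after 2 hours at room temperature with LiveBLAzer B/G FRET substrate.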

Experiment [14] deals with Vitamin D3 receptor (Homo sapiens) (UniProt P11473). The experiment in a line: qHTS assay for small molecule antagonists of vitamin D receptor signaling (AID 588541; calls by dose curve;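 note: receptor activated by calcitriol during compound treatment; % is set by controls: 0 for no effect and ±100 for the full control effect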). The following applies: HEK293T VDR-UAS-bla, beta-lactamase ratio, antagonist mode; series mostly up to 76.7 µM. The procedure, abridged:
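VDR-UAS-bla HEK293T cells in 2% charcoal-stripped FBS were stimulated with 1-alpha,25-dihydroxyvitamin D3 (3 nM final) plus compound for 16 h at 37 C. The beta-lactamase CCF4 readout was normalized to 50 nM agonist and DMSO, and Hill fits gave IC50.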

The target is the same in experiment [15]. The experiment in a line: qHTS assay for small molecule agonists of vitamin D receptor signaling (AID 588543; calls by dose curve;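 note: 0% = DMSO basal and 100% = reference agonist control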). The conditions noted are these: HEK293T VDR-UAS-bla, beta-lactamase ratio, 16 h; series mostly up to 76.8 µM. The procedure, abridged: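 Measured: β-lactamase reporter activity (CCF4, 405 nm excitation, 460/530 nm emission) in HEK293T VDR-UAS-bla cells after 16 h compound exposure at 37 °C. Normalization against 50 nM 1α,25-dihydroxyvitamin D3 and DMSO; Hill-fit EC50.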

Several values for one entry are separate records, joined by “and”; a condition that tells them apart may be missing. Equal values may be shown once. Results filed as inconclusive are left out. Activity calls are given as the source filed them. Unless noted, calls come from the whole dose curve; as a rule, active = well fitted curve in the direction sought with a large enough effect; inconclusive = small, poorly fitted or top-dose-only effect, or another doubt; inactive = no such curve, though single readings can be large; an effect the other way counts as inactive or inconclusive.

Sequence of Vitamin D3 receptor (Homo sapiens) (P11473 whole entry, looked up): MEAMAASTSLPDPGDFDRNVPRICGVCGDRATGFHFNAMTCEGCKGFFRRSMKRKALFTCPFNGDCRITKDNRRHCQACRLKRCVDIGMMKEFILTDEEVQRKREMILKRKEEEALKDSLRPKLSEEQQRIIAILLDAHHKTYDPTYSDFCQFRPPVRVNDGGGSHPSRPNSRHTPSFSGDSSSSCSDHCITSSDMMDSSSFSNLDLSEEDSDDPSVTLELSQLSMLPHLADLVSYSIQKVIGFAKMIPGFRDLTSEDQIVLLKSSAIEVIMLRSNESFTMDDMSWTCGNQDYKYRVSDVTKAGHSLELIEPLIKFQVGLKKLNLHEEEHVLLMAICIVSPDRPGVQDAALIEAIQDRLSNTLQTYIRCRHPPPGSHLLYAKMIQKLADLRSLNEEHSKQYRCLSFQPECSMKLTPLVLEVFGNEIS
Sequence of Retinoic acid receptor RXR-alpha (Homo sapiens) (P19793 whole entry, looked up): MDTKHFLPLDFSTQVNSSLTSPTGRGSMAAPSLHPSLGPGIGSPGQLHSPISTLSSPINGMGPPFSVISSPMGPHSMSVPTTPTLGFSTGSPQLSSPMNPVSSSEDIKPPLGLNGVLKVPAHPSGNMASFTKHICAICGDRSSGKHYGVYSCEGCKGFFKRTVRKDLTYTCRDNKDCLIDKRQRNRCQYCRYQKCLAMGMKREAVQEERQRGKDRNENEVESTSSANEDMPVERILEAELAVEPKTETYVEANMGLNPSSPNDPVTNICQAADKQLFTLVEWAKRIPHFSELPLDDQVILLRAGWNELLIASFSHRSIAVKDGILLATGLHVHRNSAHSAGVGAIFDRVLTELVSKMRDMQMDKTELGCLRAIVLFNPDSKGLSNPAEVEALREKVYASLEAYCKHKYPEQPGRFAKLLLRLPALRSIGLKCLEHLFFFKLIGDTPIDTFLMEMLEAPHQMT
Sequence of Luciferin 4-monooxygenase (Photinus pyralis) (P08659 whole entry, looked up): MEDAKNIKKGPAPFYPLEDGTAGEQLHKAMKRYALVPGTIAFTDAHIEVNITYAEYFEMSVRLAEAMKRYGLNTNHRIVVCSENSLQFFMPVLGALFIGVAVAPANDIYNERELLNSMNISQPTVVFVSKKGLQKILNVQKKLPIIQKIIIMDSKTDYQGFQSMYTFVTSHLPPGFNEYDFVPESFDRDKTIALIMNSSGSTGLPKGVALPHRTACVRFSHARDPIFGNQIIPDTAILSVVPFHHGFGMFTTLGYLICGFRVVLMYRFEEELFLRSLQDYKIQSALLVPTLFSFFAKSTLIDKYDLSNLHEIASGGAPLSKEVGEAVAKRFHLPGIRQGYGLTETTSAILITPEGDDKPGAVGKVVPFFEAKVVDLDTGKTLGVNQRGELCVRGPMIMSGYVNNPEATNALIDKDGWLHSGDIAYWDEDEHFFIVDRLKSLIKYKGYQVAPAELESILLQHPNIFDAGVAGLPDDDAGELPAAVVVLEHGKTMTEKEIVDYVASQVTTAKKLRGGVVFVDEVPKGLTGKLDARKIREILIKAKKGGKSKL
Sequence of Thyroid hormone receptor beta (Homo sapiens) (P10828 whole entry, looked up): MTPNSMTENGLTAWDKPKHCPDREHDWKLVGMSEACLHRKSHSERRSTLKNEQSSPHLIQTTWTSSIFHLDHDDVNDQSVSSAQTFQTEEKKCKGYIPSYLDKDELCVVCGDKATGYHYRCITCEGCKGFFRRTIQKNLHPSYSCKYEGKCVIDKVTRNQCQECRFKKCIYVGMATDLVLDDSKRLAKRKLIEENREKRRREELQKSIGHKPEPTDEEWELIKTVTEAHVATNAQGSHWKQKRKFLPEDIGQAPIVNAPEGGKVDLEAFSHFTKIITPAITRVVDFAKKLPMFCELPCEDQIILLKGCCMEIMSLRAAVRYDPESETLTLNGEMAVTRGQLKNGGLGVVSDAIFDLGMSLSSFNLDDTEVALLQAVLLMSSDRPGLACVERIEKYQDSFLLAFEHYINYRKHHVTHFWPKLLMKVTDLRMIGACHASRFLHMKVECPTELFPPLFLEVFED
Sequence of Voltage-gated inwardly rectifying potassium channel KCNH2 (Homo sapiens) (Q12809 whole entry, looked up): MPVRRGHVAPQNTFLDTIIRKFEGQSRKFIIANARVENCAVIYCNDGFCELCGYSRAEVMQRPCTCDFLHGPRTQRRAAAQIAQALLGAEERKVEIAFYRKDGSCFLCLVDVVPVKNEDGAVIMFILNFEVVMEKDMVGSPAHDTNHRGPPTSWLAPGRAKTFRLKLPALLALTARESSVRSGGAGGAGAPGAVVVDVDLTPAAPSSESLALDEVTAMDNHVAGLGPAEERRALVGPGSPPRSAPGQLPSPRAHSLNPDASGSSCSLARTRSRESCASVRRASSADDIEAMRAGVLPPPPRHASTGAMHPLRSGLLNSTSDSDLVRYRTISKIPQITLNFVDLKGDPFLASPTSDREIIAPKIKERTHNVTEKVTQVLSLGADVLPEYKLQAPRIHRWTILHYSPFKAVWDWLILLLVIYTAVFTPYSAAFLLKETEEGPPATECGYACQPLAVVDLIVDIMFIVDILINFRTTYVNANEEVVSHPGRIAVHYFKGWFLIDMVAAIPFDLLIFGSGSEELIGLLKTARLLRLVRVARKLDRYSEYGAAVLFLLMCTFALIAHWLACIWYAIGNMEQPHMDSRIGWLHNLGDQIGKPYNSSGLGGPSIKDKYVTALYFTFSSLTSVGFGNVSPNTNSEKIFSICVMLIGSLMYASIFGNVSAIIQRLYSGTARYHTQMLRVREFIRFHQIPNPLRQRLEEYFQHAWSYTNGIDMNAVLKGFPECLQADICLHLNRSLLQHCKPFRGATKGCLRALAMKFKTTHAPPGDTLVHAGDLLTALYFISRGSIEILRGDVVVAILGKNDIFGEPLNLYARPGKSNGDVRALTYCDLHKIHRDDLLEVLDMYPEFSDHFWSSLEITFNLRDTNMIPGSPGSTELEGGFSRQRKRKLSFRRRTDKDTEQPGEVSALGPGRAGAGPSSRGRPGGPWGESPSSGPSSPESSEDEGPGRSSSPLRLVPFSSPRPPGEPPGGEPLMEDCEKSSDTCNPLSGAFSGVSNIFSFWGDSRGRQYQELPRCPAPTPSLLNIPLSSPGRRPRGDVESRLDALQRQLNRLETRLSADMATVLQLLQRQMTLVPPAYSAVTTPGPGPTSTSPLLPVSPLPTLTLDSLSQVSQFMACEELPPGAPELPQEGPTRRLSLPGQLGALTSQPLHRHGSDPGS

On to `O=C(NCNC(=O)NC1C(=O)NC(=O)N1CO)NC1C(=O)NC(=O)N1CO` (centres undefined), for which the figures for the max response in [1], in [4] and in experiment [5] were 0.0503%, -13% and -8.07% (inactive), respectively. Besides, the Potency entry in experiment [2], in experiment [7], in [8], in [9], in [10] and in experiment [11] was “inactive” in each case. For the same compound, in experiment [12], the Potency result is “inactive”. For the same compound, the result in experiment [3] was inactive. Besides, the activity change % (negative = inhibition) in experiment [6] was -0.544% (inactive). For the same compound, in experiment [13], the activation was -1.04% (inactive).
Take `[O]=[Cd]`: the Potency entry in [14], in [2], in experiment [7], in experiment [8], in experiment [9] and in experiment [10] was “inactive” in each case. Moreover, the Potency entry in [12] was “inactive”. For the same compound, the result in experiment [15] and in experiment [3] was inactive. The max response in experiment [1] is -12.6%; in experiment [4] it was -14.7%; in experiment [5] it was -2.87% (inactive). Moreover, in [6], the activity change % (negative = inhibition) was -10.1% (inactive). In addition, in experiment [13], the activation is 1.29% (inactive).
Consider `[O]=[Cr](=[O])([OH])[O][Cr](=[O])(=[O])[OH]`, for which the Potency entry in experiment [14], in experiment [7] and in [8] was “inactive” in each case. Further, the outcome in experiment [15] and in [3] was inactive. Besides, the max response in [4] is 7.42% and 14.4%; in experiment [5], -10.4% (inactive) and -3.4% (inactive). For the same compound, in experiment [6], the activity change % (negative = inhibition) is -20.9% (inactive). Besides, the Potency is 4.05 µM (active) and 2.87 µM (active) in [9]; 7.5 µM (active) in experiment [12]; 22.4 µM (active) and 15.8 µM (active) and 7.94 µM (active) in experiment [13].
Consider `O=[N+]([O-])c1ccc(F)c([N+](=O)[O-])c1`, for which the Potency entry in experiment [14], in experiment [7], in experiment [8], in [9] and in experiment [10] was “inactive” in each case. The outcome in experiment [15] was inactive. Moreover, the results for the max response in experiment [4] and in [5] were -4.46% and 1.55% (inactive), respectively. The activity change % (negative = inhibition) in experiment [6] is 5.42% (inactive). In addition, the Potency in experiment [12] is 42.2 µM (active).
In the case of `O=Cc1ccco1`, the Potency entry in [14], in [2], in experiment [7], in experiment [8], in experiment [9] and in experiment [10] was “inactive” in each case. Further, the Potency entry in experiment [11] and in experiment [12] was “inactive” in each case. The result in experiment [15] and in [3] was inactive. For the same compound, the max response in experiment [1] is -14.8%; in experiment [4], 9.13%; in experiment [5] it was -1.1% (inactive). In addition, in experiment [6], the activity change % (negative = inhibition) is -3.01% (inactive). Besides, the activation in [13] is -1.55% (inactive).
In the case of `Oc1cc(Cl)c(Cl)cc1Cl`, the max response in experiment [1] was -8.67%; in experiment [4], -1.91% and -9.59%; in experiment [5], -11.3% (inactive) and 1.52% (inactive). In addition, the Potency entry in experiment [2], in experiment [7], in [8] and in experiment [10] was “inactive” each time. Also, in experiment [3], the result was inactive. For the same compound, the activity change % (negative = inhibition) in [6] is 5.32% (inactive) and 6.79% (inactive). For the same compound, in [12], the Potency is 42.2 µM (active).
Turning to `N#CN`, the Potency entry in [14], in experiment [2], in experiment [7], in experiment [8], in experiment [9] and in experiment [10] was “inactive” throughout. Besides, the Potency entry in [11] and in experiment [12] was “inactive” each time. Also, the result in [15] and in experiment [3] was inactive. Besides, the results for the max response in [1], in experiment [4] and in experiment [5] were 4.27%, -6.13% and -9.07% (inactive), respectively.
With `ClC1C(Cl)C(Cl)C(Cl)C(Cl)C1Cl` (centres undefined), the figures for the max response in experiment [1], in experiment [4] and in experiment [5] were -3.03% [middle of 4 runs], -10.8% [middle of 4 runs] and -6.12% (inactive) [middle of 4 runs], respectively. The Potency result in experiment [2], in experiment [7], in [8], in [9], in experiment [10] and in [11] was “inactive” each time. Also, in experiment [12], the Potency result is “inactive”. Further, in experiment [3], the outcome was inactive. Besides, in experiment [6], the activity change % (negative = inhibition) is 0.744% (inactive) [middle of 4 runs]. Moreover, the activation in experiment [13] is -1.74% (inactive) [middle of 4 runs].
